SMILES strings stand for the structures. The panel holds about 83,000 compounds, 20% with a hit somewhere; the sample as a whole holds those more often.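 Activity criterion: percent growth below 10, measured after cells in 96-well plates were exposed to a single compound concentration for 48 hours.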 Calls of active or inactive are those of the source.

The test system of this experiment is HCC-2998 colon. The experiment in a line: NCI-60 one-dose screen, 48 h (100 = growth as untreated, 0 = no growth, -100 = all killed). Particulars: 10 µM unless noted.
With `Cc1ccc(-c2csc(NC(=O)CN3CCN(c4cc5c(cc4F)c(=O)c(C(=O)O)cn5C4CC4)CC3)n2)cc1`, the growth was 31.2% (inactive).
The same measure for `O=C(Nc1ccc(-c2nc(N3CCOCC3)c3cccn3n2)cc1)Nc1cccnc1`: 12.9% (inactive).
With `CC(=O)OC[C@]12CCC(C)(C)C[C@H]1[C@@]1(O)[C@H](O)C[C@@H]3[C@@]4(C)CCCNC(C)(C)[C@@H]4CC[C@@]3(C)[C@]1(C)CC2` the figure was 109% (inactive); with `Cn1ccnc1C(=O)C(=O)Nc1ccc(CC(=O)Nc2ccccc2)cc1`, 106% (inactive).
The same measure for `O=[N+]([O-])c1ccc(-c2nc(N3CCOCC3)c3c4c(sc3n2)CCCC4)cc1`: 102% (inactive); for `O=C1/C(=C\c2cn(-c3ccccc3)nc2-c2ccc(-c3cccs3)cc2)CCc2ccccc21`: 79.8% (inactive).
Take `Cc1ccc(-c2cc(-c3ccc(Cl)cc3)nc(NC(=O)c3cccnc3)n2)cc1`: the growth was 115% (inactive).
For `C[C@@H]1CCC[C@H]1CC(N)C(=O)O` (stereo not given in full), the growth was 103% (inactive).
As to `CSc1nnc(-c2cnn3c2NC(c2ccccc2)C3)n1-c1ccc(C(F)(F)F)cc1` (stereo not given), the growth is 85.9% (inactive).
The same measure for `COc1ccccc1Nc1nc2c(s1)C1=CC[C@H]3[C@@H]4CC[C@H]([C@H](C)CCCC(C)C)[C@@]4(C)CC[C@@H]3[C@@]1(C)CC2`: 101% (inactive); for `CCOC(=O)c1ccc2[nH]c(O)c(C(=Nc3ccc(N(C)C(=O)CN4CCN(C)CC4)cc3)c3ccccc3)c2c1`: -55.2% (active).
Take `COc1ccc(-c2nnc(-c3ccc4c(c3)nc(-c3ccncc3)n4C3CCCCC3)o2)cc1`: the growth was 88.8% (inactive).
The same measure for `CCCCCCC1(C)NCCO1` (stereo not given): 99.2% (inactive); for `O=C(CCCCCCN1CC(=O)N2[C@H](c3cc(Br)cs3)c3[nH]c4ccccc4c3C[C@H]2C1=O)NO`: 75.1% (inactive).
With `C=CCn1c(SCC(=O)Nc2ccc(C(=O)/C=C/c3cc4cc(OC)ccc4nc3Cl)cc2)nnc1-c1ccc(Br)cc1` the figure was 95.1% (inactive); with `O=C(COc1ccc(-c2nc3ccccc3[nH]2)cc1)N=Nc1c(O)[nH]c2ccc(Cl)cc12`, 65.2% (inactive); with `Cc1cc(=O)[nH]c2c(C#N)cnn12`, 101% (inactive).
`O=C1Nc2ccc(I)cc2C1=O`: the growth was 62.9% (inactive).
With `Fc1ccc(Nc2nc3nonc3nc2Nc2ccc(I)cc2)cc1` the figure was 9.77% (active).
As to `CN1CCN(Cc2ccc3c(NNC(=O)c4ccccc4)nc4cc(F)ccc4n23)CC1`, the growth is 32.1% (inactive).
The same measure for `O=C(Nn1c2c(sc1=NCc1ccccc1)C(=O)c1ccccc1C2=O)c1cc2ccc1CCc1ccc(cc1)CC2`: 101% (inactive); for `Cc1cc2c(O)c(-c3cccc(Cl)c3)c3sc(=O)oc3c2cc1C`: 73.1% (inactive).
The same measure for `CC12CCC3c4ccccc4CCC3(CO1)C2` (stereo not given): 94.2% (inactive); for `O=C(Cn1cc(CN2CCCCCC2)nn1)Nc1ccc2c(ccn2Cc2ccccc2)c1`: 97.6% (inactive).
The same measure for `COc1cc(OC)cc(C2=C3CC[C@@H]4[C@H](CC[C@]5(C)C(=O)CC[C@@H]45)C3=CC3C(O)c4cccnc4N4C(=O)COC234)c1` (stereo not given in full): 96.6% (inactive); for `O=C(Cn1c(-c2ccc([N+](=O)[O-])cc2)nc2ccccc21)NNC(=O)c1cccnc1`: 98.5% (inactive).
In the case of `CCNc1nc(-c2ccc(Cl)c(OC)c2)c(-c2ccnc(NCCCNS(=O)(=O)c3ccc(Cl)cc3)n2)s1`, the growth is 102% (inactive).
With `COc1ccc2c(O)c(/C=C3\N=Nc4ccccc43)oc2c1C[C@@H]1CCNC[C@H]1F` the figure was 78% (inactive); with `CC(C)(C)[Si](C)(C)O[C@H]1C(=O)C=CN2CC=C[C@@H]12`, 111% [100 µM] (inactive).
The same measure for `CN1CCN(Cc2ccc(NC(=O)c3cncc(C#Cc4cnc(N)c5ccccc45)c3)cc2C(F)(F)F)CC1`: -92.3% (active).
On to `CC(C)N1CN2C(=S)NC3C2N(C1)C(=S)N3C` (stereo not given), for which the growth is 113% (inactive).
With `COc1ccc(C(=O)Nc2cccc(C3CC(=O)c4c(cc(OC)c(OC)c4OC)O3)c2)cc1` (stereo not given) the figure was 64.9% (inactive); with `O=c1oc2ccc([N+](=O)[O-])cc2cc1Br`, 114% (inactive); with `CCOC(=O)c1cc2c(=O)oc3ccccc3c2oc1=O`, 102% (inactive).
`Clc1ccc(Sc2cnc(-c3ccccc3)o2)cc1`: the growth was 99.2% (inactive).
With `CN(C)c1ccc(/C=C/C(=O)c2ccc(-n3cc(CN4CCN(c5cc6c(cc5F)c(=O)c(C(=O)O)cn6C5CC5)CC4)nn3)cc2)cc1` the figure was 79.3% (inactive); with `Oc1ccc(CCn2c(O)c(/C=C3\CN=c4ccccc4=N3)sc2=S)cc1`, 87.1% (inactive).
With `COC1C[C@H](O[C@@H]2C[C@H](O[C@@H]3C[C@H](O[C@@H]4C(=O)c5c(cc6cc(O[C@H]7C[C@@H](O[C@H]8C[C@@H](O)[C@H](O)C(C)O8)[C@H](O)C(C)O7)c(C)c(O)c6c5O)C[C@H]4C(OC)C(=O)[C@@H](O)[C@@H](C)O)OC(C)[C@H]3O)OC(C)[C@@H]2O)OC(C)[C@@H]1O` (stereo not given in full) the figure was -18.8% (active); with `C[C@H](NC(=O)[C@@H](C)N)[C@H](Oc1ccc2c(cnn2-c2ccc(F)cc2)c1)c1ccc2c(c1)OCCO2`, 28.1% (inactive); with `CCc1ccc(Oc2cn[nH]c2-c2ccc(OCCc3ccc(F)cc3)cc2O)cc1`, 98.5% (inactive).

For the origin of these results see PubChem BioAssay (NCI).
